# Source: PubChem
# MmCpn inh: blocks the Methanococcus maripaludis chaperonin Mm-Cpn; purified Mm-Cpn ATPase, ADP Transcreener TR-FRET; Potency, µM (top dose mostly 76.9 µM), inactives show at the highest dose activity, negative = inhibition, actives largely listed as inhibitors; 330,000 tested, 0.031% active; AID 504842; note: potency is the fitted concentration of half-maximal effect; nearly all actives have a fitted effect of over 80% in size
#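 ATP (10 uM final) was added to archaeal chaperonin (25 nM final) after 10 min exposure to test compound at 37°C; after 30 min further incubation, ADP was detected by competitive TR-FRET.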
# G9a inh: blocks human histone lysine methyltransferase G9a | 350,000 tested, 8.8% active | Q96KQ7 | G9a H3K9 monomethylation, AlphaScreen, 2 h | AID 504332 | Potency, µM (highest dose often 102 µM), for the others: at the highest dose activity, negative = inhibition, most hits filed as inhibitors; note: potency is the fitted concentration of half-maximal effect; nearly all actives have a fitted effect of over 75% in size
#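 Compounds were preincubated with 20 nM G9a for 15 min, after which biotinylated H3K9 peptide (500 nM) and SAM (20 uM) started a 2 h room-temperature reaction. Monomethylated product was quantified by antibody-based AlphaScreen chemiluminescence.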
# PLK1 PBD block: blocks phosphopeptide binding to human PLK1 polo-box domain; P53350; Plk1 PBD binding of FITC phosphopeptide, fluorescence polarization; Potency, µM, inactives show max response, negative = inhibition, usual class: inhibitors; 360,000 tested, 2.8% active; note: potency is the fitted concentration of half-maximal effect; series mostly up to about 57 µM; nearly all actives have a fitted effect of over 65% in size
# Sfp inh: Sfp phosphopantetheinyl transferase inhibition | Q9F4F7 | Biochemical Sfp PPTase activity, qHTS | Potency, µM, for the others: largest response in the series, negative = inhibition, hits mostly inhibitors | 310,000 tested, 3.5% active;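 note: the enzyme is Sfp with the accession as filed and its product quenches rhodamine fluorescence; potency is the fitted concentration of half-maximal effect; 0% = enzyme reaction without inhibitor and -100% = no enzyme wells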
#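 Compounds were incubated with enzyme (final 15 nM) for 15 min at room temperature before substrate addition started the reaction. Fluorescence at 525 nm excitation, 598 nm emission was recorded immediately and after 30 minutes.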
# VDR inhibitor: blocks the human vitamin D receptor | VDR-SRC2-3 peptide fluorescence polarization, 2 h | AID 504847 | Potency, µM, without a hit: max response, negative = inhibition, most hits filed as inhibitors | 400,000 tested, 0.93% active; note: potency is the fitted concentration of half-maximal effect
# Target sequence (P11473 whole entry, looked up): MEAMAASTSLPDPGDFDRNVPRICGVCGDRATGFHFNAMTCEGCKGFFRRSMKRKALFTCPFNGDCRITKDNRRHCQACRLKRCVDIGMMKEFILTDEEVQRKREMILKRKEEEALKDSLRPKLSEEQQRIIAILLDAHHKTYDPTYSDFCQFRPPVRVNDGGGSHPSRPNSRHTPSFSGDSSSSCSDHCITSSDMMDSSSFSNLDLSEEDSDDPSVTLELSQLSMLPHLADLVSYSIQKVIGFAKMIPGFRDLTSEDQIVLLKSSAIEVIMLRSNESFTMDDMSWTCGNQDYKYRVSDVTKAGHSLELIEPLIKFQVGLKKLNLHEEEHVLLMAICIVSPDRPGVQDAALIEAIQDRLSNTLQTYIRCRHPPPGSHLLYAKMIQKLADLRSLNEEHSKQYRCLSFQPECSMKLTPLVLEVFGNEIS
#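 Measured by FP: displacement of SRC2-3 coactivator peptide from VDR by library compounds, following a two-hour ambient incubation.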
# CCT chaperon mod: cytosolic chaperonin activity modulation | purified chaperonin ATPase assay, HTRF ADP detection, 30 min | 360,000 tested, 0.3% active | AID 651819 | activity change, % (no concentration beside the values), hits read low; in the data active = activity change below about -30%
#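 First, chaperonin was dispensed at 40 nM or 20 nM final depending on batch activity. Next, compounds were pinned at 76 uM and ATP added at 10 uM. After 30 min at 37 °C, ADP detection reagents ran 30 min at ambient temperature.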
# Starred values were filed as active, the others as inactive; ? = inconclusive; / = no result shown; ! = repeats disagree; [ ] = dose if it differs, or a comment. The list is not random: actives were taken first. Their share in the collection is about 10%. Unless noted, calls come from the whole dose curve; as a rule, active = well fitted curve in the direction sought with a large enough effect; inconclusive = small, poorly fitted or top-dose-only effect, or another doubt; inactive = no such curve, though single readings can be large; an effect the other way counts as inactive or inconclusive. Unless noted, % is set by controls: 0 for no effect and ±100 for the full control effect.
SMILES,MmCpn inh,G9a inh,PLK1 PBD block,Sfp inh,VDR inhibitor,CCT chaperon mod
CCOc1ccccc1NC(=O)Cn1c(=O)sc2ccccc21,2.4%,8.3%,-15.5%,14.0%,-11.8%,1.3
COc1ccc(NC2CCCN(C(=O)c3csc(C(C)C)n3)C2)cc1 (stereo unspecified),1.8%,-17.0%,-13.7%,20.9%,-6.9%,-1.4
COc1cc(OC)c(NC(=O)Cn2cnc3sc(C)c(S(=O)(=O)N4CCN(C)CC4)c3c2=O)cc1Cl,/,?,/,/,5.2%,/
CC1CCC(N2CCN(C(=O)c3ccccc3F)CC2)CC1 (stereo unspecified),0.1%,15.8µM*,-2.9%,-13.0%,8.6%,0.2
COc1ccccc1NC(=O)c1cc2ccccc2o/c1=N\O,-16.6%,14.1µM*,?,50.1µM*,-10.4%,-2.5
CCN(CC)CCNC(=S)Nc1ccc2nc(N3CCN(C)CC3)cc(C)c2c1,3.0%,44.7µM*,-6.7%,?,-7.5%,2.3
Cn1c(=O)cc(C(=O)N/N=C/c2ccc(F)cc2)[nH]c1=O,0.0%,6.7%,-2.6%,?,28.4%,0.7
Cc1ccc(NC(=O)/C=C\C(=O)NCC(=O)O)cc1,-2.3%,10µM*,0.2%,70.8µM*,5.6%,-0.5
COc1ccc(NCc2ccc(OC)c(Cn3ccnc3)c2)c(OC)c1,-4.7%,11.2µM*,2.9%,4.0%,?,-8.8
O=C(c1ccccc1F)N1CCN(C(=O)C2CC2)CC1,-1.1%,8.4%,-0.9%,9.6%,-6.4%,-5.2
COc1cccc([C@@H]2Oc3ccc(Br)cc3C(=O)[C@H]2OC(=O)Nc2ccc(OC(F)F)cc2)c1,/,/,/,-10.8%,-0.1%,/
Cc1cccc(/C=N/n2c(-c3ccco3)n[nH]c2=S)c1,3.8%,/,?,?,3.2%,-1.4
O=C(CSc1nc2ccccc2nc1SCC(=O)N1CCOCC1)N1CCOCC1,-0.9%,?,-1.8%,?,-2.7%,0.8
CNC(=O)c1cccc(-n2c(C)nc3cccnc32)c1C,/,3.5%[59 µM],/,/,6.2%,/
Fc1cccc(Cl)c1/C=N/n1c(-c2cccnc2)n[nH]c1=S,3.9%,?,16.8µM*,11.9%,-18.0%,0.1
CCCn1c(C)nc2c(NCCCN3CCCCC3C)nc(C)nc21 (stereo unspecified),/,/,/,21.1%,/,/
CCOC(=O)[C@H](CCc1ccccc1)N[C@@H](C)C(=O)N1CCC[C@H]1C(=O)O,-1.0%,-15.0%,-13.1%,-7.5%,6.4%,0.6
c1ccc(-c2nc(-c3ccncc3)n[nH]2)nc1,0.7%,/,-1.1%,14.1µM*,-12.2%,2.2
CCOC(=O)c1c(C)[nH]c(CCC(=O)Nc2cc(C)cc(C)c2)c1C,/,1.1%[59 µM],/,/,11.5%,/
COc1cccc(C2C(C(=O)c3ccc(C)o3)=C(O)C(=O)N2c2cc(C)on2)c1 (stereo unspecified),-14.9%,44.7µM*,-14.7%,-0.6%,?,-2.9
COc1cc(/C=N/n2c(COc3ccccc3)n[nH]c2=S)cc(Br)c1O,2.2%,1.26µM*,-23.5%,?,-15.2%,-6.6
COC(=O)c1ccccc1NC(=O)CNCCc1ccc(OC)c(OC)c1,0.6%,7.94µM*,-12.0%,-27.1%,2.6%,-0.1
C=CCc1c(C)[nH]c2c(OC)cccc2c1=S,-4.7%,3.98µM*,-2.4%,12.6µM*,0.6%,-1.1
Cc1ccccc1C(=O)NNC(=S)NC(=O)c1ccc(Cl)cc1Cl,-0.7%,?,-21.8%,6.2%,-17.1%,-1.6
COc1cc(OC)cc(C(=O)N2CCC(N3CCCCCC3)CC2)c1,0.7%,10µM*,-8.5%,-12.9%,-10.2%,-3.2
COc1cccc(CNC(=O)Cc2ccc(NC(=O)N3CCSc4ncccc43)cc2)c1OC,/,-2.3%[59 µM],/,/,5.6%,/
COC(=O)C1=C(N)Oc2cc(N(C)C)ccc2C1c1ccccc1OC (stereo unspecified),-0.7%,31.6µM*,-9.2%,-14.6%,4.3%,0.4
O=C(NCc1ccco1)C(c1ccco1)N(CCc1ccccc1)C(=O)Cn1nnc2ccccc21 (stereo unspecified),-6.8%,-12.2%,3.77µM*,?,2.1%,0.3
CCOC(=O)N1CCN(C2CCCN(C(=O)c3ccccc3N(C)C)C2)CC1 (stereo unspecified),-0.1%,43.3%,-9.5%,6.7%,-14.7%,0.0
CCc1ccc(C2=NN(C(C)=O)C(c3ccco3)C2)cc1 (stereo unspecified),-2.2%,/,1.9%,25.1µM*,-20.4%,0.5
